Screening data from PubChem.
Shown are actives, neighbours in structure and some others; about 2.8% of the full set was active somewhere.
PI5P4K alpha inh – blocks human PI5P4K alpha kinase activity | P48426 | PI5P4Kalpha enzyme, ADP-Glo luminescence, 60 min; hits give low values | max response, % | 1.2% of 330,000 active | AID 652105; active means max response of -50% or lower; inconclusive means between -30% and -50%; inactive means -30% or higher; further: value at the top dose of about 77 µM; on the % scale 0 is the no-effect control and ±100 the full control effect
Target sequence (P48426 whole entry, looked up): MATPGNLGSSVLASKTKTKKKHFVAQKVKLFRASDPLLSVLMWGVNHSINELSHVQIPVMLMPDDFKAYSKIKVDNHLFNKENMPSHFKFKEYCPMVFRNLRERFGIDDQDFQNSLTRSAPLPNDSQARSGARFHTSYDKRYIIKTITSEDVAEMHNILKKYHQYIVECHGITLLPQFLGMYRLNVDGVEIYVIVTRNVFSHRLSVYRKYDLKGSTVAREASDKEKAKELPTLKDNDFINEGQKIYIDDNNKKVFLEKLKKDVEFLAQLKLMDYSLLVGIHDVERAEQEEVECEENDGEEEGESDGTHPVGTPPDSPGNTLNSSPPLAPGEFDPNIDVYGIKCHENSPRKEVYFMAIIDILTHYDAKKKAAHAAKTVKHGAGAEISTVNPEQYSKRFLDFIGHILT
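Reactions run in 0.038 M HEPES pH 7.4, 0.28 mM EGTA, 0.1% CHAPS and 5% DMSO, with PI5P4Kalpha, substrate, compound and 5 microM ATP final, one hour at room temperature. Readout is ADP-Glo luminescence.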
Pol iota inh – inhibitors of human DNA polymerase iota | Pol iota fluorescent replication assay, 10 min | Potency, µM (titrated, usually from 115 µM), for the others: at the top dose activity, negative = inhibition, actives largely listed as inhibitors | 1% of 390,000 active | AID 588590; further: potency means the concentration at half of the fitted maximal effect
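Fluorescent replication assay read twice, at 0 min and 10 min after adding 50 nM (final) substrate. Enzyme (10 nM) and compounds were first incubated 15 min at room temperature; enzyme-free buffer wells were negative controls.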
WRN helicase inh – blocks human WRN helicase. WRN helicase unwinding, fluorescent forked duplex, kinetic. 0.46% of 360,000 active. Q14191. Potency, µM (doses to about 114 µM), for the others: at the highest dose activity change, negative = inhibition, most hits filed as inhibitors; further: potency means the concentration at half of the fitted maximal effect; on the % scale 0 is the no-effect control and ±100 the full control effect; nearly all actives have a fitted effect of over 55% in size
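Fluorescence dequenching readout, ex 525 nm/em 598 nm, kinetic mode: forked duplex DNA (100 nM final) with adjacent fluorophore and quencher unwound by WRN (20 nM final) with 2 mM ATP. Compound preincubation 15 min, room temperature.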
POLB inh – blocks human DNA polymerase beta activity; AID 485314; 1.3% of 340,000 active; Potency, µM (titrated, usually from 114 µM), for the others: at the highest dose activity change, negative = inhibition, actives largely listed as inhibitors; Pol beta primer extension/strand displacement, fluorescence kinetic; P06746; further: potency means the concentration at half of the fitted maximal effect; on the % scale 0 is the no-effect control and ±100 the full control effect
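Homogeneous kinetic assay of primer extension and strand displacement by 10 nM Pol beta, preincubated 15 min at room temperature with compound before 50 nM substrate (final) was added. Read at 0 and 10 min; four-parameter Hill fit.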
POLK inh – DNA polymerase kappa (human) inhibition. purified Pol kappa, fluorescent DNA synthesis assay, 10 min. Potency, µM (top dose mostly 107 µM), for inactives: at the top dose activity, negative = inhibition, hits mostly inhibitors. 0.53% of 400,000 active. AID 588579; further: potency means the concentration at half of the fitted maximal effect; on the % scale 0 is the no-effect control and ±100 the full control effect
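Here, compound and 10 nM enzyme are combined for 15 min at room temperature; adding 50 nM substrate (final) starts DNA synthesis, tracked by fluorescence at 0 and 10 min against buffer-only wells.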
POLH inh – DNA polymerase eta (human) inhibition | Q9Y253 | recombinant Pol eta, fluorescent DNA replication assay | Potency, µM (top dose mostly 114 µM), without a hit: at the highest dose activity change, negative = inhibition, hits mostly inhibitors | 1.2% of 390,000 active | AID 588591; further: potency means the concentration at half of the fitted maximal effect; on the % scale 0 is the no-effect control and ±100 the full control effect
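Fluorescent replication assay: 50 nM final substrate added after a 15 min room-temperature compound preincubation with 10 nM enzyme. Signal taken at 0 min and again at 10 min.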
An asterisk follows results filed as active; ? = inconclusive; nt = no result given; [ ] = remark or other dose. Unless noted, the call rests on the fitted dose curve; in most records, active means well fitted curve in the direction sought with a large enough effect; inconclusive means small, poorly fitted or top-dose-only effect, or another doubt; inactive means no such curve, though single readings can be large; an effect the other way counts as inactive or inconclusive.

SMILES	PI5P4K alpha inh	Pol iota inh	WRN helicase inh	POLB inh	POLK inh	POLH inh
COc1ccc(CCNC(=O)CSc2ccccc2)cc1OC	4.9	?	-4.2%	28.4%	-2.8%	-3.1%
CNC(=O)c1c(NC(=O)c2nc3ccccc3s2)sc2c1CCC2	nt	nt	nt	44.7µM*	nt	nt
CN(CC(=O)Nc1ccc(Cl)cc1)C(=O)CCc1nc2sc3c(c2c(=O)[nH]1)CCCC3	?	28.2µM*	-14.3%[11.6 µM]	nt	-41.0%	?
CCN(CC)c1ccc(C(=C2C=CC(=[N+](CC)Cc3cccc(S(=O)(=O)[O-])c3)C=C2)c2ccc(N(CC)Cc3cccc(S(=O)(=O)O)c3)cc2)cc1	nt	nt	nt	nt	4.23µM*	nt
CC(=O)Nc1ccc(NC(=O)CSc2nnc(-c3cc(C)[nH]n3)n2N)cc1	5.1	21.0%	-2.2%	-0.5%	-2.4%	-20.3%
COC1=C/C(=C/c2c(N)n3nc(CC(=O)N4CCCC4)sc3nc2=O)C=CC1=O	-55.5*	?	-3.7%	-0.9%	?	-4.5%
CCN1CCN(C(=O)c2cc3cc([N+](=O)[O-])ccc3oc2=O)CC1	-0.9	-5.2%	-5.4%	-0.6%	-11.1%	-5.7%
CCCC(=O)c1ccc(OCc2cn(CC(=O)c3ccc(O)cc3)nn2)cc1	-7.6	?	-4.9%	nt	20.9%	-3.1%
COc1ccc2nc3cc(Cl)ccc3c(Nc3cc(C(C)C)c(O)cc3C)c2c1	?	37.0%	1.2%[57.1 µM]	-9.7%	-3.0%	-14.5%
O=C(NCc1ccon1)C1CCC(=O)N(CCc2cccc(F)c2)C1 (stereo unspecified)	10.2	8.6%	-16.6%	-0.2%	-21.4%	-6.8%
CCCc1cc(C(=O)N2CCN(C(c3ccccc3)c3ccccc3)CC2)no1	1.8	?	-7.4%[57.1 µM]	-19.3%	89.1µM*	?
COc1ccc(/C=C(\C#N)c2nc3ccccc3[nH]2)cc1O	-7.7	?	?	25.1µM*	-34.1%	79.4µM*
Cc1ccc(C(=O)OCC(=O)Nc2ncc(Cl)cc2Cl)cc1NC(=O)c1ccco1	nt	50.1µM*	-15.9%	?	-28.4%	?
COc1ccc(-c2onc(C)c2C)cc1S(=O)(=O)NCC1CCN(Cc2cc(C)ccc2C)CC1	nt	-0.4%	nt	21.0%	10.3%	-16.1%
COc1ccc(NS(=O)(=O)c2ccc3[nH]c(=O)ccc3c2)cc1OC	nt	12.5%	nt	-15.0%	-1.9%	-9.7%
O=c1cc(-c2ccccc2O)oc2cc(O)ccc12	nt	nt	nt	nt	-6.1%[60.1 µM]	nt
Nc1nc(N)c2ncc(C(=O)CCc3ccccc3)nc2n1	?	104.5%	-30.0%	-1.0%	-23.8%	-4.6%
COc1ccc(-n2c(=O)c3c(c4cc(OC)ccc4n3C)n(Cc3ccc(F)cc3Cl)c2=O)cc1	nt	16.9%	nt	12.9%	1.9%	-24.4%
Cc1nc2cc(C(=O)O)ccc2s1	nt	14.5%	2.3%	9.1%	-24.2%	-0.7%
Cc1cccc(OCc2nnc(SC(C)C(=O)O)n2-c2ccccc2)c1 (stereo unspecified)	-53.3*	-10.8%	-1.9%	2.1%	-13.4%	-2.8%
Cc1ccc(-c2cn(CCN)c(-c3ccncc3)n2)cc1	6.9	31.6µM*	-2.9%[11.6 µM]	nt	-17.3%	-1.1%
Cc1ccccc1NS(=O)(=O)c1ccc2[nH]cc(C(=O)N(C)Cc3ccco3)c(=O)c2c1	-13.8	?	-24.4%	20µM*	?	8.91µM*
CNC(=O)COc1ccccc1C(=O)Nc1ccccc1	nt	2.4%	nt	nt	-2.8%	nt
O=C(/C=C/c1ccco1)NC1=NCCS1	-6.7	?	-23.1%[57.1 µM]	-12.5%	-21.0%	7.8%
C/C=C\C=C/C(=O)Nc1cccc(C2=NOC3(C2)C[C@@H](C(N)=O)N(C(=O)COc2ccc(Cl)cc2)C3)c1 (stereo partly specified)	?	?	-3.8%	8.0%	0.6%	-11.8%
O=C1NN=C(CSc2n[nH]c(=S)s2)CS1	-55.4*	3.4%	12.8%	-17.1%	12.3%	-13.3%
O=C(COc1ccc(Cl)cc1)OCC(=O)N1CCCCCC1	-1.3	1.7%	-0.3%	35.5µM*	3.6%	-3.0%
O=C1c2cc(O)cc(O)c2OC[C@@H]1c1ccc(O)c(O)c1	nt	nt	nt	nt	15µM*	nt
CCOC(=O)c1c(C)[nH]c(=S)c(C#N)c1-c1ccc(Cl)cc1	-16.0	79.4µM*	4.4%	1.8%	-26.9%	-21.3%
